# From PubChem
# Sampled rows, rich in hits. Any-hit rate of the full collection: about 1.6%.
# eIF4E 4G PPI = blocks eIF4E binding to eIF4G. inhibition, % at 21.7 µM. TR-FRET eIF4E-eIF4GI(517-606) binding, 2 h. AID 782. 220,000 compounds, 0.37% hits;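 active = inhibition above about 30%, limit read from the data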;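 note: 0% = full FRET control wells and 100% = background wells lacking eIF4GI fragment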
# PERK inhibitor = blocks human PERK kinase; inhibition, % at 5.6 µM; CHO PERK-DD fusion, SEAP luminescence translation reporter; Q9NZJ5; 220,000 compounds, 0.17% hits;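 active = inhibition above the mean inhibition of all tested compounds plus 3 SD, set separately per screening campaign, cut at about 2.9% in these data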;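 note: PERK kinase domain activated by AP20187 dimerizer at 100 nM; 0% = DMSO with dimerizer and 100% = rapamycin at 8.4 µM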
# PABP1 MLLE inh = blocks PAM2 peptide binding to the PABP1 MLLE domain. AID 588489. GST-MLLE / FITC-PAM2 fluorescence polarization. 360,000 compounds, 0.36% hits. inhibition, % at 20 µM; in the data active = inhibition above about 35%, passing the limit was not always enough;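 note: plate controls were DMSO wells with GST-MLLE for no effect and wells lacking GST-MLLE protein for full effect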
# Target sequence (P11940 whole entry, looked up, the tested form may be a part): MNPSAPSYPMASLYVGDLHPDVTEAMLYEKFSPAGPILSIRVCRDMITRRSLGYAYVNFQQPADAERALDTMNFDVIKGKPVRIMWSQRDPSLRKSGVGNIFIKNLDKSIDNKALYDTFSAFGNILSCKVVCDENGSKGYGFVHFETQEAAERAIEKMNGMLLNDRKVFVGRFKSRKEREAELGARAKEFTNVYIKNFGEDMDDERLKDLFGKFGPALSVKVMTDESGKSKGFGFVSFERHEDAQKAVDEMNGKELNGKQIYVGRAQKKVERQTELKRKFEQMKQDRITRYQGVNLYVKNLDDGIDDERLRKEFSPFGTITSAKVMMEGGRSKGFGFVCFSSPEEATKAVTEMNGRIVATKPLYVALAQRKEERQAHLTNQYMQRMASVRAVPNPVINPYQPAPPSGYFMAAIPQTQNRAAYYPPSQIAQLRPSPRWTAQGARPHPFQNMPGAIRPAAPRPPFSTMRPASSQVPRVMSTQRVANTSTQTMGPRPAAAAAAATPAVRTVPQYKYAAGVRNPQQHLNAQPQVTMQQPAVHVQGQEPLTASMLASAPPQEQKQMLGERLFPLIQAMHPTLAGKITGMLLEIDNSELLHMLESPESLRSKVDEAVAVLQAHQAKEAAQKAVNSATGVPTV
# eIF4H FP inh = inhibitors of RNA binding by human eIF4H; Q15056; eIF4H fluorescence polarization binding assay; inhibition, % at 35 µM; 290,000 compounds, 0.94% hits;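 note: calls also rest on retests at 20 µM and on dose response follow-up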
# PABP FP inh = PABP-poly(A) binding inhibition | calls only at 35 µM | 290,000 compounds, 1% hits | PABP-poly(A) RNA binding, fluorescence polarization | AID 2014;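 note: calls also rest on retests at 20 µM and on dose response follow-up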
# An asterisk follows results filed as active; i = inactive; ? = inconclusive; nt = not tested or not shown; + = active, no number. Unless noted, the rule behind the calls is not given here.
SMILES,eIF4E 4G PPI,PERK inhibitor,PABP1 MLLE inh,eIF4H FP inh,PABP FP inh
COc1c(O)cccc1[C@H](O)C1CCN(CCc2ccc(F)cc2)CC1,nt,nt,77*,nt,nt
Cc1cc(C(=O)CSc2nn3c(=O)c(C(C)(C)C)nnc3s2)c(C)n1C,-5,1,-32,38*,+
CS(=O)(=O)Cc1ccc(C(=O)N2CCN(C(=O)c3cccs3)CC2)cc1,nt,nt,1,nt,nt
COC(=O)c1sccc1NC(=S)Nc1cc(C)cc(C)c1,4,0,38*,0,i
Cc1cc2cc(CNC(=O)c3ccc(Br)o3)ccc2n1C,-15,nt,62*,31,i
Cc1nnc2ccc(-c3ccc(NC(=O)c4ccco4)cc3)nn12,8,1,-11,74*,i
CCOC(=O)CCCNC(=O)CCNC(=O)c1ccc(OCC)cc1,-2,0,-2,+,+
CCCOc1ccc(N)cc1N,14,-1,11,79*,+
CCCCOC(=O)C(C)Nc1n[nH]c(=O)[nH]c1=O (centres undefined),9,2.9*,8,-2,i
O=C(O)CCN1C(=O)C(=C2CCCCCC2)SC1=S,5,2,45*,-7,i
CC1Cc2ccccc2N1C(=S)NC(=O)c1ccco1 (centres undefined),1,0,5,2.5*,+
Oc1ccc(NCc2cccc(OCc3ccccc3)c2)cc1,0,2,-24,69,+
Oc1ccc(N=Cc2ccc(OCc3ccccc3)cc2)cc1,-3,0,15,95*,+
CCOc1ccccc1CNC(=O)c1cc2occc2n1C,-1,0,2,?,+
S=c1[nH]nc(COc2ccccc2)n1/N=C/C=C/c1ccccc1,5,0,-81,2,i
COc1ccc(CC(=O)NNS(=O)(=O)c2ccc(F)cc2)cc1,nt,nt,-11,-4,i
CCc1ccc(OC2(C)CCN(Cc3ccc4c(c3)OCCO4)C2)cc1 (centres undefined),nt,nt,-17,nt,nt
CCn1cnc2c1c(=O)n(CC(=O)OC(C)C(N)=O)c(=O)n2Cc1ccccc1 (centres undefined),nt,nt,5,-16,i
O=C(NCc1nc2ccccc2[nH]1)C1=C[C@H](C2CC2)C[C@H](OCc2ccc(CO)cc2)O1,-6,nt,-12,35,i
O=c1c2ccccc2nc(SCc2nc(-c3ccccc3)no2)n1-c1ccc(F)cc1,0,1,-8,87*,+
COC(=O)CNC(=O)c1ccc(F)cc1,8,1,2,-11,i
Cc1ccc(-c2ccc(OCC(=O)N3CCOCC3)cc2)cc1,0,0,-6,-9,i
COC(=O)c1nn(-c2ccc(OC)cc2)c(=O)cc1NN,-1,1,-11,+,i
O=C(COC(=O)CCOc1ccccc1)NCc1ccco1,-3,2,-8,94*,+
COc1ccc(NC(=O)c2ccc(Cl)nc2)cc1S(=O)(=O)N1CCOCC1,nt,nt,5,nt,nt
SMILES,eIF4E 4G PPI,PERK inhibitor,PABP1 MLLE inh,eIF4H FP inh,PABP FP inh
CN(C(=O)COC(=O)CNC(=O)c1ccccc1F)C1CCCCC1,nt,nt,11,nt,nt
CC(C)Cc1ccc(C(C)C(=O)Nc2nccs2)cc1 (centres undefined),5,0,-4,80*,+
CCCN1CCC(=O)N([C@H](CN=[N+]=[N-])CC(C)C)CC1,nt,nt,4,-2,i
COc1cc(CN2CCN(C(=O)CC(C)C)CC2)cc(OC)c1OC,23,1,-2,-2,i
CC(C)Cn1c(-c2ccccc2)nc(=S)c2c1CCCC2,-6,0,36,4,i
Cc1ccc(S(=O)(=O)CCC(=O)OCCOc2ccc(Br)cc2)cc1,nt,nt,0,nt,nt
COc1ccc(/C=C2\SC(=O)N(CCCC(=O)Nc3cc(Cl)ccc3C(=O)O)C2=O)cc1,nt,nt,8,nt,nt
O=S(=O)(NC(=S)NC1CCCCC1)c1ccc(Cl)cc1,-1,2,27,0,i
FC(F)Oc1ccc(NC(=S)NCc2ccccc2)cc1,-1,1,-24,2,i
CCn1c(SCC(=O)NCc2ccccc2)nnc1C(CO)NC(=O)c1ccccc1 (centres undefined),nt,nt,-112,nt,nt
N=c1ccccn1CC(O)COc1ccccc1 (centres undefined),1,0,-3,?,?
Cc1csc(NC(=O)CSc2sc3c(O)cc(=O)[nH]c3c2C#N)n1,nt,nt,-6,64*,+
COc1ccc(-c2ccc(/C=C3\C(=O)N(c4ccccc4)N=C3c3ccccc3)o2)c([N+](=O)[O-])c1,16,-1,18,4,i
O=c1[nH][nH]c2c(N=Cc3ccccc3O)ccc(F)c12,30,1,49*,?,?
Oc1ccc(NCc2ccccc2OCc2ccccc2)cc1,7,1,-8,88*,+
COc1ccc(S(=O)(=O)Cc2ccc(C(=O)O)o2)cc1,nt,nt,5,-15,i
CCOC(=O)C1(C)CCCN(C(=O)c2ccc(OC(F)F)cc2)C1 (centres undefined),nt,nt,14,nt,nt
Cc1cc(/C([O-])=C(/C(=S)Nc2ccccc2)[n+]2ccccc2)c(C)n1-c1ccccc1,-23,1,-21,61*,+
CC(C)C(=O)Nc1ccc2c(c1)nc(CCN1CCN(C)CC1)n2C,-1,3.6*,-7,7,i
C=CCN1C(=O)CSC1=Nc1cccc(O)c1,30*,1,4,-3,i
COc1ccc(C(=O)N/C(=C\c2cn(C)c3ccccc23)C(=O)N2CCOCC2)cc1,nt,nt,-24,-1,i
CCN(CC)S(=O)(=O)c1cccc(C(=O)NCC2CCCCC2)c1,nt,nt,2,-1,i
OC(c1cccc(F)c1)c1ncc(-c2ccc(C(F)(F)F)cc2)[nH]1 (centres undefined),nt,nt,6,nt,nt
Cc1ccccc1C1C(C#N)=C2NC(=O)c3c(sc4c3CCCCC4)N2C2=C1C(=O)CC(C)(C)C2 (centres undefined),-7,-1,nt,47,i
COc1ccc(NC(=O)CC2Sc3ncnn3C2=O)cc1 (centres undefined),1,1,43*,-16,i
CCN1C(=O)/C(=C\N(C)C)c2ccccc21,-1,1,7,4,i
c1ccc(-c2nc(-c3ccncc3)n[nH]2)nc1,54*,0,1,0,i
Cc1cccc(-n2c(N)cc(=O)nc2SCC(=O)Nc2cc(C)on2)c1,-3,0,40*,-6,i
O=C(c1ccc2c(c1)OCO2)C1CCCN(C(=O)c2cnn(Cc3ccccc3)c2)C1 (centres undefined),-1,0,10,4,i
